Rin1 Abl inh: blocks binding of human Rin1 to Abl. TR-FRET Rin1/Abl binding, biochemical. 0.4% of 360,000 active. P00519+Q13671. inhibition, % at 7.35 µM; in the data active = inhibition above about 5%, passing the limit was not always enough
Target sequence (P00519 whole entry, looked up): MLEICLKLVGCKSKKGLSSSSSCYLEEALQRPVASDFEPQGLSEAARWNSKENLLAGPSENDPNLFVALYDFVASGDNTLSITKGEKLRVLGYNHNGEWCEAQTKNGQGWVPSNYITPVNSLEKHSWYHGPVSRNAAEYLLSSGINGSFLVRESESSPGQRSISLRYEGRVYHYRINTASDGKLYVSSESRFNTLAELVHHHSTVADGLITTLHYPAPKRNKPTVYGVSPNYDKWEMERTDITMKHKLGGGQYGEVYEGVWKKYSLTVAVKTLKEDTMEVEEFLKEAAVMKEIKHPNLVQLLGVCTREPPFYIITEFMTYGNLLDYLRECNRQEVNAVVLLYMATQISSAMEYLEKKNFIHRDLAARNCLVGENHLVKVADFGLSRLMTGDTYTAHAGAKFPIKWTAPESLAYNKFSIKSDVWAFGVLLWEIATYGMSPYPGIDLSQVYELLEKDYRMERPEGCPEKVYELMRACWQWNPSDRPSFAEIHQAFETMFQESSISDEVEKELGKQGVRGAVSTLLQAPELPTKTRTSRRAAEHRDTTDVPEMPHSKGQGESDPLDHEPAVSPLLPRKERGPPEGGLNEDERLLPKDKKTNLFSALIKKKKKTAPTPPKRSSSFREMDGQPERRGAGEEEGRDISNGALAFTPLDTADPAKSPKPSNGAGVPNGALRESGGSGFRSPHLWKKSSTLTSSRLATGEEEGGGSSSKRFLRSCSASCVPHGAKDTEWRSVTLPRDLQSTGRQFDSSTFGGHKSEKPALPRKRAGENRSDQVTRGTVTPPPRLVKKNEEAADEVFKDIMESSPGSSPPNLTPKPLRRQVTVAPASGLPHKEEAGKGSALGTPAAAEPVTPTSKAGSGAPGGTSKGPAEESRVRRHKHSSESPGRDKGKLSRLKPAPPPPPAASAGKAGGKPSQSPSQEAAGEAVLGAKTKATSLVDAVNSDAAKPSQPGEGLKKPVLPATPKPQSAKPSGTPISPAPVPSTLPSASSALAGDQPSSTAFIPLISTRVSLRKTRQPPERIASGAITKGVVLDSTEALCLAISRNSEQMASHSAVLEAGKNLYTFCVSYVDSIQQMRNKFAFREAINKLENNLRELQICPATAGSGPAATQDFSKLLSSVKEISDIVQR
Target sequence (Q13671 whole entry, looked up): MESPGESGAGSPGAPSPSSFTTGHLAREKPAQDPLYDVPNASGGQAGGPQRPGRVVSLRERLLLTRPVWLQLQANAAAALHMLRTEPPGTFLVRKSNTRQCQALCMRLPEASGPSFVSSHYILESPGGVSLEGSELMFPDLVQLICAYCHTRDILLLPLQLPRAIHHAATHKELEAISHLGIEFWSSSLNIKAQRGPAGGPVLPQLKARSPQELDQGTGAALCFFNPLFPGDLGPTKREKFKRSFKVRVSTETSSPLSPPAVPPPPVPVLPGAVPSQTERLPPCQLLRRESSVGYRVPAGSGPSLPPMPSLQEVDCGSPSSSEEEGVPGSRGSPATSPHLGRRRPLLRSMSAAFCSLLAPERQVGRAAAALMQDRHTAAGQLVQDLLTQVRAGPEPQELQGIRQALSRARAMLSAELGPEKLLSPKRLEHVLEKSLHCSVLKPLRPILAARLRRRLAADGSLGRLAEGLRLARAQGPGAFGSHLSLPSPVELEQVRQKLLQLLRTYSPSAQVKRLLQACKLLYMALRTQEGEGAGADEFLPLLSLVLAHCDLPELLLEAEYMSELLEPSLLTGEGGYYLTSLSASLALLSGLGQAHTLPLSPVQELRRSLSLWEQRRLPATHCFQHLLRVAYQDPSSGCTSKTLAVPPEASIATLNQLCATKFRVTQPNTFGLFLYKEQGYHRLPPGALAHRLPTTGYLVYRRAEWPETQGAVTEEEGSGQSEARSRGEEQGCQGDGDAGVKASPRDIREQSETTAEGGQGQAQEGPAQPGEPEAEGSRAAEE
Calb FLC: affects C. albicans growth with fluconazole | C. albicans CaCi-2 (fluconazole-resistant clinical isolate) + fluconazole, Alamar Blue growth, 48 h | growth inhibition, % (test concentration not listed) | 0.57% of 300,000 active;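 active = growth inhibition above about 58% in most replicates, limit read from the data, passing the limit was not always enough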;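 also: all wells also contain fluconazole at 8 µg/ml as a sub-toxic cotreatment; 0% = median of DMSO wells and 100% = median of geldanamycin control wells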
IDE act: activators of human insulin-degrading enzyme in cells; activation, % at 5.96 µM; P14735; HEK cells, FAbeta-B cleavage, fluorescence polarization; 0% vehicle, 100% cell-free pure enzyme wells; 0.073% of 340,000 active;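 active = activation above the mean of all tested compounds plus 3 SD, set per screening campaign, cut at about 17% in these data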
IDE inh: inhibits human insulin-degrading enzyme in HEK cells; FAbetaB cleavage, fluorescence polarization; inhibition, % at 5.59 µM; 0.41% of 320,000 active; AID 434962;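 active = percent inhibition above the average of all tested compounds plus 3 SD, set per screening campaign, cut at about 16% in these data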;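 also: IDE supplied by intact live HEK cells; FP after avidin binding of uncleaved biotin substrate so inhibition keeps polarization high; 0% = DMSO wells and 100% = 60 µM reference IDE inhibitor Ii1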
Rpn11 block: inhibitors of human proteasome Rpn11 | O00487 | AID 588493 | inhibition, % at 20 µM | human 26S proteasome, Ub4-pepOG fluorescence polarization; 20S core pre-blocked with epoxomicin | 0.59% of 360,000 active;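 active = inhibition at 20 µM, scaled to each plate's controls, above about 33%, limit read from the data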
TPT1 inh: blocks Candida albicans tRNA 2'-phosphotransferase; AID 1962; 0.81% of 300,000 active; inhibition, % at 5 µM; recombinant caTPT1, FP RNA substrate dephosphorylation;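 active = inhibition above the mean of all tested compounds plus 3 SD, set per screening campaign, cut at about 24% in these data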;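 also: plate controls were DMSO alone for no effect and ferristatin control at 100 nM for full effect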
* = called active by the depositor; . = no result given. Sampled rows, rich in hits. Any-hit rate of the full collection: about 2.3%.

SMILES	Rin1 Abl inh	Calb FLC	IDE act	IDE inh	Rpn11 block	TPT1 inh
CCn1c(Sc2nc(C)nc3scc(-c4cccs4)c23)n[nH]c1=O	4	95*	1	-3	1	-8
CC(=O)NC(CC(C)C)C(=O)NC(CO)C(=O)NC(CCC(=O)O)C(=O)NC(C)C(=O)NC(CC(C)C)C(N)=O (configuration not stated)	4	0	4	1	2	-2
NNc1nc(C(F)(F)F)nc2ccccc12	-1	-6	2	-6	7	9
COc1cccc(CN(C)C(=O)c2ccc(S(=O)(=O)Nc3ccccc3C)cc2)c1OC	0	.	.	.	-2	.
CCOc1ccc(/C=N/OCC(=O)Nc2ccc3c(c2)OCO3)cc1	0	100*	1	-3	2	1
O=C(NCCCc1ccccc1)Nc1cccc(Cl)c1	1	107*	-1	4	-3	0
Cc1cccc(N2CCN(C(=S)Nc3ccc4nc(N5CCN(C)CC5)cc(C)c4c3)CC2C)c1 (configuration not stated)	-8	38	30*	-11	4	1
O=C(NCc1ccc(Cl)cc1)c1n[nH]c([N+](=O)[O-])c1Cl	0	97*	-3	3	-11	0
Cc1cccc(N=Nc2c(C)[nH]n(C(N)=S)c2=O)c1C	.	105*	.	3	.	-2
O=C(CCCn1cc([N+](=O)[O-])cn1)Nc1ccc2c(c1)OCO2	3	-4	-2	2	0	-2
O=Nc1c(-c2cccc([N+](=O)[O-])c2)nc2ncccn12	-2	94*	.	7	2	1
O=C(NCC1CC1)c1onc(CSc2ccc(F)c(F)c2)c1C(=O)NCC1CC1	1	13	65*	-2	-3	-2
O=C(CCCn1c(=O)oc2ccccc21)NNC(=O)COc1ccc(F)cc1	2	.	3	-2	-2	.
COc1ccc2c(C)cc(SCC(=O)NC3CCCCC3)nc2c1	0	.	4	11	2	.
Cc1ccccc1C(=O)Nc1nc(SCc2ccc(Cl)cc2)n[nH]1	0	-30	-3	4	1	-1
COc1cc(OC)c(NC(=S)NCc2ccccc2)cc1Cl	2	125*	5	-1	-1	0
NC[C@@H]1O[C@H](C23CC4CC(CC(C4)C2)C3)Cc2c1ccc(O)c2O	5	101*	3	2	-10	2
O=C(NC(Cc1ccccc1)C(=O)O)/C(=C\c1cccc([N+](=O)[O-])c1)NC(=O)c1ccco1 (configuration not stated)	3	-5	6	3	-8	-1
Cc1cc(NC(=O)c2cccc(Oc3ccccc3)c2)n[nH]1	2	96*	2	-5	-1	4
O=C(Nc1cc(S(=O)(=O)N2CCOCC2)ccc1N1CCOCC1)c1ccccc1F	4	.	20*	3	5	.
CCCc1cc(C(=O)OCC(=O)NCCc2ccccc2)sc1C	-4	.	.	.	1	.
CCOC(=O)C1=C(O)/C(=C/c2ccc(-c3ccccc3C(=O)O)o2)SC1=Nc1ccc(C)cc1	-1	.	-18	.	.	.
O=C(Nc1ccc(N2CCOCC2)cc1)c1cc2ccccc2o1	-2	2	5	4	3	3
O=S(=O)(c1ccc(=S)[nH]c1)N1CCN(Cc2ccccc2)CC1	-6	.	-12	0	-2	.
CCN(CC)C(=O)c1cccc(-c2csc(C(C)(O)c3cccc(F)c3)n2)c1 (configuration not stated)	-3	.	.	.	3	.
SMILES	Rin1 Abl inh	Calb FLC	IDE act	IDE inh	Rpn11 block	TPT1 inh
COc1ccccc1CNC(=O)C1Cc2cc(S(=O)(=O)N3CCCCC3)ccc2N1C(C)=O (configuration not stated)	1	5	3	6	-2	0
O=C1OC(CN(Cc2ccccc2)Cc2ccccc2)CN1N=Cc1ccc([N+](=O)[O-])o1 (configuration not stated)	-1	.	1	.	14	.
Cc1ccc2sc(NNC(=O)c3cc(-c4cccs4)nc4ccccc34)nc2c1C	.	-7	.	0	.	5
CCc1nnc(NC(=O)CSc2ncc(-c3ccccc3)n2C)s1	-1	86*	-1	5	-3	-3
Nc1nonc1-n1nnc(C(=O)N/N=C/c2cc(Br)ccc2O)c1CNc1ccccc1	-4	88*	2	4	34	7
Oc1ccc(-c2nnc(-c3ccc(O)cc3)nn2)cc1	-3	-12	7	-7	0	-2
Cc1cccc(C2CC3(CC(C)(C)NC(=S)N3)Oc3cc(O)ccc32)c1 (configuration not stated)	8	80*	.	10	-7	-5
O=C(Nc1nc(=O)c2ccccc2s1)c1ccccc1	4	87*	-1	9	-7	0
COc1cccc(NC(=O)COc2ccc3c(c2)CCC3)c1	3	100*	-4	-3	-2	-6
CSCCC1NC(=O)C(C(C)=NNC(N)=O)=C1O (configuration not stated)	0	.	0	.	10	.
CN(C)S(=O)(=O)Oc1cccc(C(=O)Nc2ccc(Cl)c(Cl)c2)c1	0	92*	3	8	-6	-3
O=C(Nc1nnc(-c2ccc3c(c2)CCCC3)o1)c1ccc(Cl)cc1Cl	1	85*	1	1	16	1
O=C(/C=C1\NC2(CCCC2)Cc2ccccc21)C(=O)N/N=C/c1ccccc1O	-9	95*	-1	3	3	-2
O=C(O)c1ccc(CN2C(=O)CSC2=S)cc1	0	98*	-8	14	22	3
CCCCCCSc1cc(-c2nc3cnccn3c2NCCCC)ccc1OC	1	.	20*	-1	5	.
CCN(C(=O)CSc1nc2nc(C)cc(C)n2n1)C1CCS(=O)(=O)C1 (configuration not stated)	-2	-18	4	0	-5	1
Cc1c(C(=O)Nc2ccc3c(c2)OCO3)sc2nc(-c3ccccc3)cn12	5	6	-6	11	3	0
CC1CCN(c2ccc3nnc(CCC(=O)NC(C)C)n3n2)CC1	-2	-6	-1	3	2	0
Cc1ccc2ccc(C(Nc3ccccn3)c3ccccc3)c(O)c2n1 (configuration not stated)	-4	-5	7	3	18	-6
CCOc1ccc(-n2c(C)cc(C(=O)CCl)c2C)cc1	5	91*	1	6	4	-1
O=C(CSc1nccc(=O)[nH]1)N1N=C2/C(=C/c3ccco3)CCCC2C1c1ccco1 (configuration not stated)	3	-4	6	10	-3	4
CCC(C)N1C(=O)CCC1C(=O)N1CCN(c2ccc(F)cc2)CC1 (configuration not stated)	-5	-2	-4	-3	-2	4
C/C(=N\NC(=O)c1cccc(N/N=C(\C)c2cc(O)ccc2O)c1)c1cc(O)ccc1O	0	103*	4	-1	2	2
CC(C)n1cc(/C=C/c2cc[n+](C)cc2)c2ccccc21	-133	87*	-32	.	.	.
